E-sel TNF inh = TNF alpha driven E-selectin expression inhibition | hit rate 0.71% among 120,000 | HUVEC TNFa-induced E-selectin immunofluorescence, high content | inhibition, % at 2 µM;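 active = inhibition above the batch mean plus 3 SD, and confirmed as a hit on visual image review, cut at about 43% in these data; inconclusive = passes the inhibition cutoff but fails visual image review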
HUVEC tox TNFa = toxic to HUVEC cells under TNF alpha stimulation. HUVEC TNFalpha-stimulated, Hoechst cell count, imaging. cell count reduction, % at 2 µM. hit rate 0.17% among 93,000;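 active = cell count reduction exceeding the screen mean by over 5 SD, scaled to untreated wells per plate, cut at about 78% in these data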;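 also: cells counted after 24 h of TNF alpha exposure following the 1 h pretreatment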
cytoskel mod = modifiers of cytoskeleton assembly; HUVEC TNFa F-actin phalloidin imaging, high content; inhibition, % at 2 µM; hit rate 0.18% among 91,000;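 active = inhibition above the batch mean plus 3 SD and confirmed as a hit by visual image inspection, cut at about 30% in these data, passing the limit was not always enough; inconclusive = above the inhibition threshold but rejected on visual inspection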
VCAM1 TNFa inh = reduces TNF alpha induced VCAM1 expression in HUVEC. HUVEC TNFa-induced VCAM-1 immunofluorescence, high-content imaging. inhibition, % at 2 µM. hit rate 0.48% among 95,000. AID 802;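 active = inhibition above the batch mean plus 3 SD, with images confirmed as a hit by eye, cut at about 37% in these data; inconclusive = inhibition above that limit but hit not confirmed in images; inactive = inhibition not above that limit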
A number is an active result. Hits are enriched below; roughly 1.1% of the tested compounds scored in any of these assays.

For O=c1c2ccccc2nc(/C=C/c2ccc([N+](=O)[O-])o2)n1CCCO the results were E-sel TNF inh inactive, HUVEC tox TNFa inactive, cytoskel mod inactive and VCAM1 TNFa inh 58.
For Cc1cc(C(F)F)n2nc(C(=O)Nc3cccnc3Cl)nc2n1 the results were E-sel TNF inh inactive, HUVEC tox TNFa inactive, cytoskel mod inactive and VCAM1 TNFa inh inactive.
For COc1ccc(-n2c(=S)[nH]c3cc(C(=O)NCc4ccco4)ccc3c2=O)cc1OC the results were E-sel TNF inh 67, HUVEC tox TNFa inactive, cytoskel mod inactive and VCAM1 TNFa inh inactive.
For Cc1nn(-c2ccccc2)c(Cl)c1/C=C1\N=C(c2ccccc2)OC1=O the results were E-sel TNF inh inactive, HUVEC tox TNFa inactive, cytoskel mod inactive and VCAM1 TNFa inh inactive.
For COC(=O)N1[C@H](C)C=C[C@]1(Cc1ccccc1)C(=O)O the results were E-sel TNF inh 96.
Screening Cc1ccc(-n2c(SCC(=O)Nc3nccs3)nc3c(c2=O)SCC3)cc1 returned E-sel TNF inh 96.8.
Screening CCS(=O)(=O)NCC(c1ccco1)N1CCN(c2ccccc2)CC1 (configuration not stated) returned E-sel TNF inh 70.
`CCCn1c(=NC(=O)c2ccco2)c(C(=O)OCC)cc2c(=O)n3ccccc3nc21` gave E-sel TNF inh 58, HUVEC tox TNFa inactive, cytoskel mod inactive and VCAM1 TNFa inh inactive.
`C=CCNC(=O)C1CC(=O)N(c2ccc(OCC(=O)Nc3cccc(OC)c3)cc2)C1` (configuration not stated) gave E-sel TNF inh inactive, HUVEC tox TNFa inactive, cytoskel mod 52 and VCAM1 TNFa inh inactive.
For CCOc1ccc(OCC)c(NC(=O)Cn2c(C)nc3ccccc3c2=O)c1 the results were E-sel TNF inh inactive.
Screening C=CCNC(=O)C1CC(=O)N(c2ccc(OCC(=O)Nc3ccc(Cl)c(C(F)(F)F)c3)cc2)C1 (configuration not stated) returned E-sel TNF inh inactive, HUVEC tox TNFa inactive, cytoskel mod inactive and VCAM1 TNFa inh inactive.
`Cn1c(SCC(=O)Nc2ccc(NC(=O)c3cccs3)cc2)nnc1-c1ccncc1` gave E-sel TNF inh inactive, HUVEC tox TNFa inactive, cytoskel mod inactive and VCAM1 TNFa inh inactive.
`C/C(=N/NC(=O)C(O)(c1ccccc1)c1ccccc1)c1ccc([N+](=O)[O-])o1` gave E-sel TNF inh inactive.
Screening COC(=O)Cn1cnc2c1c(=O)n(C)c(=O)n2C returned E-sel TNF inh 99.8, cytoskel mod inactive and VCAM1 TNFa inh inactive.
`COc1ccccc1NC(=O)CC(=O)CSc1nnc(-c2ccc(C)cc2)n1C` gave E-sel TNF inh inactive, HUVEC tox TNFa inactive, cytoskel mod inactive and VCAM1 TNFa inh inactive.
Screening O=c1c2c3c(sc2nc2n1CCC2)CCC3 returned E-sel TNF inh inactive, HUVEC tox TNFa inactive, cytoskel mod 37 and VCAM1 TNFa inh inactive.
`COc1cc(C(=O)N(Cc2ccco2)Cc2cc3ccccc3[nH]c2=O)cc(OC)c1OC` gave HUVEC tox TNFa inactive, cytoskel mod 35 and VCAM1 TNFa inh inactive.
`Cc1c(CCO)c(=O)n(-c2ccccc2)n1S(=O)(=O)c1ccc(Cl)cc1` gave E-sel TNF inh inactive, HUVEC tox TNFa inactive, cytoskel mod 31.2 and VCAM1 TNFa inh inactive.
Cc1ccc(C(=O)Nc2cc3c(oc2=O)CCCC3=O)cc1 was read as E-sel TNF inh inactive, HUVEC tox TNFa inactive, cytoskel mod inactive and VCAM1 TNFa inh inactive.
Screening Cc1ccc(S(=O)(=O)N2CCCCC2)cc1NC(=O)COC(=O)c1ccc(O)cc1 returned E-sel TNF inh inactive.
O=C(OCC#CCSc1nc2ccccc2s1)c1ccco1 was read as E-sel TNF inh inactive, HUVEC tox TNFa inactive, cytoskel mod inactive and VCAM1 TNFa inh inactive.
`Cc1ccc(/C=c2\sc3n(c2=O)CN(c2cccc(Br)c2)CN=3)o1` gave E-sel TNF inh 62, HUVEC tox TNFa inactive, cytoskel mod inactive and VCAM1 TNFa inh inactive.
For O=C(Cn1cncn1)NCc1cccc2ccccc12 the results were E-sel TNF inh 64, HUVEC tox TNFa inactive and VCAM1 TNFa inh inactive.
Cc1ccc(S(=O)(=O)CCC(=O)OC(C)C(=O)c2c(C)[nH]c3ccccc23)cc1 (configuration not stated) was read as E-sel TNF inh inactive.
Fc1ccc(NC(=S)Nc2cccnc2)c(F)c1F was read as E-sel TNF inh inactive.
O=C(c1ccc(COCC(F)(F)F)o1)N1CCCCCC1 was read as E-sel TNF inh 74, HUVEC tox TNFa inactive, cytoskel mod inactive and VCAM1 TNFa inh inactive.
Cc1csc(NC(=O)CSc2nnc(-c3cccs3)n2C)n1 was read as E-sel TNF inh inactive, HUVEC tox TNFa inactive, cytoskel mod 65 and VCAM1 TNFa inh inactive.
COc1ccc(NC(=O)N(CCCN2CCOCC2)Cc2cccnc2)c(OC)c1 was read as E-sel TNF inh 61, HUVEC tox TNFa inactive, cytoskel mod inactive and VCAM1 TNFa inh inactive.

Screens as filed in PubChem BioAssay.
